Assay results as given in PubChem BioAssay AID1159580 (chemical genetic matrix, 2015).
The whole screen tested about 5,500 compounds, of which about 2,000 (36%) were called active. About 18% were inconclusive and are not listed. No stated cut-off is given here; in the data, active means normalized growth mostly below about 0.91 (no sharp cut-off); inconclusive means no clear call, values can overlap the other calls; inactive means mostly above about 0.92. Some of the results follow.

Experiment: chemical genetic growth profiling, strain panel (AID 1159580);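 further: tested at 20 µM; growth read once vehicle control cultures reached saturation at 30 °C; 1 = growth at the plate median or of vehicle wells; lower values mean less growth of the strain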
Conditions: growth OD

Measured: normalized growth

O=C(/C=C/c1ccccc1)c1c(O)cc(O)cc1O
inactive: S. cerevisiae deletion strains, locus YAL013W, strain DEP1, active compounds read low 1.01 | S. cerevisiae deletion strains, locus YBR021W, strain FUR4, active compounds read low 0.995 | S. cerevisiae deletion strains, locus YBR229C, strain ROT2, active compounds read low 1.01 | S. cerevisiae deletion strains, locus YCL029C, strain bik1, active compounds read low 1 | S. cerevisiae deletion strains, locus YDL035C, strain GPR1, active compounds read low 1.02 | S. cerevisiae deletion strains, locus YDL074C, strain BRE1, active compounds read low 1.02 | S. cerevisiae deletion strains, locus YDL101C, strain DUN1, active compounds read low 1.01 | S. cerevisiae deletion strains, locus YDL134C, strain PPH21, active compounds read low 1.02 | S. cerevisiae deletion strains, locus YDL185W, strain tfp1, active compounds read low 1.01 | S. cerevisiae deletion strains, locus YDL192W, strain arf1, active compounds read low 1 | S. cerevisiae deletion strains, locus YDR101C, strain arx1, active compounds read low 0.999 | S. cerevisiae deletion strains, locus YDR150W, strain NUM1, active compounds read low 1.02 | S. cerevisiae deletion strains, locus YDR162C, strain NBP2, active compounds read low 1.04 | S. cerevisiae deletion strains, locus YDR318W, strain mcm21, active compounds read low 0.995 | S. cerevisiae deletion strains, locus YDR388W, active compounds read low 0.997 | S. cerevisiae deletion strains, locus YDR502C, strain sam2, active compounds read low 1 | S. cerevisiae deletion strains, locus YEL061C, strain CIN8, active compounds read low 1.01 | S. cerevisiae deletion strains, locus YER110C, active compounds read low 1.01 | S. cerevisiae deletion strains, locus YER155C, strain BEM2, active compounds read low 1.01 | S. cerevisiae deletion strains, locus YER167W, strain BCK2, active compounds read low 1.01 | S. cerevisiae deletion strains, locus YGL078C, strain dbp3, active compounds read low 1 | S. cerevisiae deletion strains, locus YGL086W, strain mad1, active compounds read low 1 | S. cerevisiae deletion strains, locus YGL248W, strain PDE1, active compounds read low 1.01 | S. cerevisiae deletion strains, locus YGR078C, strain PAC10, active compounds read low 1.03 | S. cerevisiae deletion strains, locus YGR135W, strain pre9, active compounds read low 1 | S. cerevisiae deletion strains, locus YGR229C, strain SMI1, active compounds read low 1.02 | S. cerevisiae deletion strains, locus YGR252W, strain gcn5, active compounds read low 0.972 | S. cerevisiae deletion strains, locus YHR030C, strain SLT2, active compounds read low 1.01 | S. cerevisiae deletion strains, locus YHR079C, strain IRE1 (second series), active compounds read low 0.994 | S. cerevisiae deletion strains, locus YHR094C, strain hxt1, active compounds read low 1 | S. cerevisiae deletion strains, locus YHR129C, strain ARP1, active compounds read low 1.01 | S. cerevisiae deletion strains, locus YHR200W, strain rpn10, active compounds read low 1 | S. cerevisiae deletion strains, locus YIL066C, strain RNR3, active compounds read low 1.02 | S. cerevisiae deletion strains, locus YIL073C, strain SPO22, active compounds read low 1.04 | S. cerevisiae deletion strains, locus YIL125W, strain kgd1, active compounds read low 1 | S. cerevisiae deletion strains, locus YIR030C, strain dcg1, active compounds read low 0.999 | S. cerevisiae deletion strains, locus YJL095W, strain BCK1, active compounds read low 1.01 | S. cerevisiae deletion strains, locus YJL134W, strain LCB3, active compounds read low 1.01 | S. cerevisiae deletion strains, locus YJL168C, strain set2, active compounds read low 0.993 | S. cerevisiae deletion strains, locus YJL187C, strain SWE1 (second series), active compounds read low 1.01 | S. cerevisiae deletion strains, locus YJR043C, strain POL32, active compounds read low 0.998 | S. cerevisiae deletion strains, locus YJR075W, strain HOC1, active compounds read low 1.01 | S. cerevisiae deletion strains, locus YKL009W, strain mrt4, active compounds read low 1.01 | S. cerevisiae deletion strains, locus YKL068W, active compounds read low 1 | S. cerevisiae deletion strains, locus YKL085W, strain MDH1 (second series), active compounds read low 1 | S. cerevisiae deletion strains, locus YKL085W, strain MDH1, active compounds read low 1 | S. cerevisiae deletion strains, locus YKL190W, strain CNB1, active compounds read low 1.01 | S. cerevisiae deletion strains, locus YKR001C, strain vps1, active compounds read low 1.01 | S. cerevisiae deletion strains, locus YLR039C, strain RIC1, active compounds read low 1.04 | S. cerevisiae deletion strains, locus YLR058C, strain SHM2, active compounds read low 1.01 | S. cerevisiae deletion strains, locus YLR102C, strain apc9, active compounds read low 0.998 | S. cerevisiae deletion strains, locus YLR262C, strain YPT6, active compounds read low 1.06 | S. cerevisiae deletion strains, locus YLR268W, strain sec22, active compounds read low 0.989 | S. cerevisiae deletion strains, locus YLR330W, strain CHS5, active compounds read low 1.01 | S. cerevisiae deletion strains, locus YLR342W, strain FKS1 (second series), active compounds read low 1 | S. cerevisiae deletion strains, locus YLR371W, strain rom2, active compounds read low 0.997 | S. cerevisiae deletion strains, locus YLR418C, strain cdc73, active compounds read low 0.992 | S. cerevisiae deletion strains, locus YML016C, strain PPZ1, active compounds read low 1.01 | S. cerevisiae deletion strains, locus YML032C, strain rad52, active compounds read low 1 | S. cerevisiae deletion strains, locus YML124C, strain tub3, active compounds read low 1.01 | S. cerevisiae deletion strains, locus YMR078C, strain ctf18, active compounds read low 1 | S. cerevisiae deletion strains, locus YMR223W, strain ubp8, active compounds read low 0.995 | S. cerevisiae deletion strains, locus YMR263W, strain SAP30, active compounds read low 1.02 | S. cerevisiae deletion strains, locus YMR307W, strain GAS1, active compounds read low 0.915 | S. cerevisiae deletion strains, locus YNL067W, strain RPL9B, active compounds read low 1.01 | S. cerevisiae deletion strains, locus YNL128W, strain TEP1, active compounds read low 1.02 | S. cerevisiae deletion strains, locus YNL153C, strain GIM3, active compounds read low 1.03 | S. cerevisiae deletion strains, locus YNL233W, strain BNI4, active compounds read low 1.02 | S. cerevisiae deletion strains, locus YNL250W, strain rad50, active compounds read low 1.01 | S. cerevisiae deletion strains, locus YNL271C, strain bni1, active compounds read low 1 | S. cerevisiae deletion strains, locus YNL298W, strain CLA4, active compounds read low 1.01 | S. cerevisiae deletion strains, locus YNL307C, strain MCK1, active compounds read low 1.01 | S. cerevisiae deletion strains, locus YNL322C, strain KRE1, active compounds read low 1.01 | S. cerevisiae deletion strains, locus YNR052C, strain pop2, active compounds read low 0.998 | S. cerevisiae deletion strains, locus YOL006C, strain TOP1, active compounds read low 1.05 | S. cerevisiae deletion strains, locus YOL012C, strain htz1 0.787 | S. cerevisiae deletion strains, locus YOL147C, strain pex11, active compounds read low 1.01 | S. cerevisiae deletion strains, locus YOR061W, strain CKA2, active compounds read low 1.01 | S. cerevisiae deletion strains, locus YOR069W, strain VPS5, active compounds read low 1.01 | S. cerevisiae deletion strains, locus YOR136W, strain idh2, active compounds read low 0.995 | S. cerevisiae deletion strains, locus YOR144C, strain elg1, active compounds read low 1 | S. cerevisiae deletion strains, locus YOR184W, strain ser1, active compounds read low 1.01 | S. cerevisiae deletion strains, locus YOR316C, strain cot1, active compounds read low 0.996 | S. cerevisiae deletion strains, locus YPL055C, strain LGE1, active compounds read low 1.05 | S. cerevisiae deletion strains, locus YPL241C, strain CIN2, active compounds read low 1.01 | S. cerevisiae deletion strains, locus YPR119W, strain clb2, active compounds read low 0.997 | S. cerevisiae deletion strains, locus YPR141C, strain kar3, active compounds read low 1.01 | S. cerevisiae deletion strains, locus YPR163C, strain tif3, active compounds read low 1 | S. cerevisiae deletion strains, locus YPR167C, strain met16, active compounds read low 0.998 | S. cerevisiae deletion strains, strain wtn01, active compounds read low 1.01 | S. cerevisiae strains, strain wild type, active compounds read low 1.01
